Data: the supplement of paper PMC9694430
Counter-ions that a name gives are not always drawn.

Each molecule was assayed on LOC_OS02G17970-cb001 (assay: thermal shift delta Tm vs DMSO control; higher = stronger stabilization (binding)). Conditions: 12.5 µM; protein concentration 2 µM.
Procedure, shortened: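 Compounds dissolved in DMSO were added to purified rice kinase domain constructs, which had been expressed in E. coli, for differential scanning fluorimetry. Each well held 19.5 μl of 2 μM kinase in 100 mM potassium phosphate pH 7.5, 150 mM NaCl, 10% glycerol and 5 × SYPRO Orange. Fluorescence was followed from 25°C to 95°C at a rate of 0.05°C/s. Shifts in Boltzmann-fitted melting temperature are triplicate means relative to DMSO-only protein.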

Compound	thermal shift delta Tm
COc1cc2ncnc(Oc3ccc(CC(=O)Nc4cnn(C(C)C)c4)cc3)c2cc1OC	0.84 °C
CN1C(=O)[C@@H](NC(=O)c2n[nH]c(Cc3ccccc3)n2)COc2ccccc21	0.62 °C
N[C@@H]1CCCN(c2c(/C=C3\SC(=O)NC3=O)cccc2-c2ccccc2)C1	-0.03 °C
Cc1cc(C(C)Nc2ccccc2)c2nc(N3CCOCC3)cc(=O)n2c1 (stereo not drawn)	0.24 °C
CC#CC(=O)N1CC[C@@H](n2c(=O)n(-c3ccc(Oc4ccccc4)cc3)c3c(N)ncnc32)C1 [ONO-4059 (GS-4059) hydrochloride]	0.51 °C
COc1cc(OC)c(C=C2C(=O)Nc3ccccc32)c(OC)c1	0.65 °C
O=C(Nc1cnn2ccc(N3CCC[C@@H]3c3cc(F)ccc3F)nc12)N1CC[C@H](O)C1 [Larotrectinib (LOXO-101) sulfate]	0.72 °C
C[C@H](NC(=O)/C(C#N)=C/c1cccc(Br)n1)c1ccccc1	-2.09 °C
Nc1nccc(Oc2ccc3c(C(=O)Nc4cccc(C(F)(F)F)c4)cccc3c2)n1	1.47 °C
Oc1cccc(-c2nc(N3CCOCC3)c3oc4ncccc4c3n2)c1	0.74 °C
O=C(c1ccc(Nc2nccc(-c3cc4ccccc4s3)n2)cc1)N1CCC(N2CCCC2)CC1 [IKK-16 (IKK Inhibitor VII)]	0.35 °C
Cc1cc(C(=O)NOCCO)c(Nc2ccc(I)cc2F)n(C)c1=O	0.08 °C
c1nc2c(NC3CCCCC3)nc(Nc3ccc(N4CCOCC4)cc3)nc2[nH]1 [Reversine]	0.48 °C
CC#CC(=O)N1CCC[C@H]1c1nc(-c2ccc(C(=O)Nc3ccccn3)cc2)c2c(N)nccn12 [Acalabrutinib (ACP-196)]	0.74 °C
CN1CCN(c2nc(C3=C(c4c[nH]c5ccccc45)C(=O)NC3=O)c3ccccc3n2)CC1 [Sotrastaurin]	0.29 °C
Cc1ccc(-n2nc(C(C)(C)C)cc2NC(=O)NCc2cc(F)ccc2Oc2ccc3c(cnn3CCO)c2)cc1 [Pexmetinib (ARRY-614)]	1.52 °C
Cc1cc(F)c(Nc2ncnc3cc(OCc4ccccc4)ccc23)cc1O	1.59 °C
C[C@@H]1COC(Nc2ccc3ncnc(Nc4ccc(OCc5nccs5)c(Cl)c4)c3c2)=N1 [Varlitinib]	1.04 °C
CCCCNc1ncc2c(-c3ccc(CN4CCN(C)CC4)cc3)cn([C@H]3CC[C@H](O)CC3)c2n1	-0.42 °C

Compound	thermal shift delta Tm
CCC(=O)Nc1cccc(Oc2nc(Nc3ccc(N4CCN(C)CC4)cc3OC)ncc2Cl)c1	0.04 °C
CC(C)(CCCCCC(O)CCCCCC(C)(C)C(=O)O)C(=O)O	0.59 °C
Cc1c(Cn2c(C)nc3c(C(=O)O)cc(N4CCOCC4)cc32)cccc1C(F)(F)F	0.26 °C
Cc1ccc(-n2nc(C(C)(C)C)cc2NC(=O)Nc2ccc(OCCN3CCOCC3)c3ccccc23)cc1 [Doramapimod (BIRB 796)]	0.9 °C
O=S(=O)(NCCNC/C=C/c1ccc(Br)cc1)c1cccc2cnccc12	0.98 °C
CN1CCN(c2ccc(-c3ccncc3-c3cc(F)c(O)c(F)c3)cc2)CC1	0.89 °C
C=CC(=O)N[C@H]1CCOC[C@H]1Nc1ncc2cc(-c3c(Cl)c(OC)cc(OC)c3Cl)ccc2n1	-0.41 °C
Cc1cc(Nc2cc(N)ncn2)c(=O)n2c1C(=O)NC21CCCCC1	-0.32 °C
O=C1NC(=O)C(c2ccccc2[N+](=O)[O-])=C1Nc1ccc(O)c(Cl)c1	1.06 °C
Cc1ccccc1CN1C2=NCCN2C(=O)C2=C1CCN(Cc1ccccc1)C2 [TIC10 Analogue]	0.86 °C
CCNC(=O)Nc1ccc(-c2nc3c(c(N4CCOC[C@@H]4C)n2)CCN(C2COC2)C3)cc1	-0.11 °C
CC[C@@H]1C(=O)N(C)c2cnc(Nc3ccc(C(=O)NC4CCN(C)CC4)cc3OC)nc2N1C1CCCC1	0.02 °C
Nc1nc(N)c2nc(-c3cccc(O)c3)c(-c3cccc(O)c3)nc2n1	1.03 °C
CCc1cnn2c(NCc3ccc[n+]([O-])c3)cc(N3CCCC[C@H]3CCO)nc12	0.96 °C
COc1ccc(CC(=O)Nc2nc3c(s2)CCc2ccccc2-3)cc1OC	0.81 °C
CCn1c(N)c(C(=O)NC)c(=O)c2ccc(C#CC(C)(O)COC)nc21 (stereo not drawn)	0.48 °C
Oc1c(F)cc(-c2cnccc2-c2ccc(N3CCOCC3)cc2)cc1F	0.29 °C
CCN(CC)CCNC(=O)c1c(C)[nH]c(/C=C2\C(=O)Nc3ccc(F)cc32)c1C [Sunitinib]	0.22 °C
CC(C)(C#N)c1ccc(N2C(=O)OCc3cnc4ccc(-c5cnc6ccccc6c5)cc4c32)cc1	0.63 °C
